Where “and” joins values, the source holds several entries; their conditions need not be identical. Identical values can stand only once. Records with an inconclusive call do not appear. Calls of active or inactive are those of the source. The call rests on the fitted dose curve; in most records, active means well fitted activation curve with a large enough effect; inconclusive means small, poorly fitted or top-dose-only effect; inactive means no such curve, though single readings can be large or run the other way.
Assay: qHTS for small molecules that induce genotoxicity in ELG1 expressing cells: Confirmatory Assay for Cherry-picked Compounds; further: nearly all actives have a fitted effect of over 35% in size
In short: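 Cells carrying the ELG1-luciferase reporter were exposed to compound for 16 hr at 37 C, 5% CO2, at 2,000 cells per well. Rise in luciferase activity, read with ONE-Glo after 30 min at room temperature, indicates genotoxic stress.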
Potency means the concentration at half of the fitted maximal effect.

SMILES	Potency
Cn1c2ccccc2c(=O)c2cc(NCCCN3CCOCC3)ccc21	17.7 µM (active)
CC(=O)c1c(C)[nH]c(C(=O)Nc2cccc(S(=O)(=O)N3CCCC3)c2)c1C	15.8 µM (active)
CCOC(=O)N1CCN(C(=O)CSCC(=O)Nc2nc(-c3ccccc3)cs2)CC1	inactive
Clc1ccc(-c2cnnc(-c3ccccn3)n2)cc1	14.1 µM (active)
O=C(CSc1ncnc2sccc12)N1CCCCC1	15.8 µM (active)
O=C1CCN(Cc2ccccc2)C=C1c1ccc2ccccc2c1	14.1 µM (active)
O=C(Cc1ccc(OCCCc2ccccc2)cc1)NO	15.8 µM (active)
CSc1ccc(C(=O)c2[nH]c(=O)[nH]c2C)cc1	31.5 µM (active)
CC(=NNC(=O)c1cccs1)c1ccc2c(c1)OCCO2	14.1 µM (active)
COc1ccc2cc(C[C@@H]3CC[C@@H](CO)O3)ccc2c1	12.5 µM (active)
O=C1/C(=C/c2ccc(O)c(O)c2)Oc2ccccc21	6.28 µM (active)
CC(=O)c1cc2c(cc1NC(=O)CSc1nc3ccccc3o1)OCO2	inactive
O=c1c2ccccc2oc2c1oc1ccccc12	14.1 µM (active)
Cc1ccc2c(c1)sc1nc(=O)n(-c3ccc(Cl)c(Cl)c3)c(=O)n12	inactive
Cc1nc(Nc2nc3ccccc3o2)nc2c1CCCC2	0.706 µM (active)
CC1CCCCC1NC(=O)CN1C(=O)NC(C)(c2ccc(OC(F)F)cc2)C1=O (stereo not drawn)	inactive
Cc1ccc2c(c1)C/C(=C/c1ccc(N(C)C)cc1)C2=O	7.05 µM (active)
N#Cc1cc2cc3c(cc2nc1SCC(=O)N1CCOCC1)OCCO3	0.889 µM (active)
COc1ccc(/C=C/c2cnc3ccccc3n2)cc1OC	0.112 µM (active)

SMILES	Potency
Cc1cc(C(=O)COC(=O)C23CC4CC(CC(O)(C4)C2)C3)c(C)n1C	14.1 µM (active)
CCn1c(C)cc(C(=O)COC(=O)c2cccnc2SC)c1C	9.96 µM (active)
CCN(CC)S(=O)(=O)c1ccc(N2CCOCC2)c(NC(=O)c2[nH]c(C)c(C(C)=O)c2C)c1	12.5 µM (active)
Cc1ccc(OCC(=O)Nc2ccc(-c3nc4ncccc4o3)cc2)cc1	28.1 µM (active)
C(=C\c1nc2ccccc2s1)/c1ccc2c(c1)OCO2	0.141 µM (active)
COc1cccc(-c2cc(NCc3cccs3)ncn2)c1	3.97 µM (active)
COc1ccc(-c2cc3cc4c(cc3cn2)OCO4)cc1	1.77 µM (active)
Cc1nc2cc(-c3ccccc3)nn2c(N)c1-c1ccccc1	0.629 µM (active)
O=C(Nc1ccccn1)c1sc2ccc([N+](=O)[O-])cc2c1Cl	4.99 µM (active)
Cc1ccc2c(c1)sc1nc(=O)n(-c3ccccc3)c(=O)n12	3.54 µM (active)
O=c1[nH]c(-c2ccc(-c3cccc(Cl)c3)o2)nc2ccccc12	1.12 µM (active) and 1.41 µM (active)
CN(C)c1ccc(/C=C2\CCc3ccccc32)cc1	1.58 µM (active)
N#Cc1ccc(-c2ccc(-c3nc4ccccc4c(=O)[nH]3)o2)cc1	inactive
Cc1cc(C(=O)Nc2ccc(Br)cn2)sc1C	2.5 µM (active)
O=c1c(-c2ccc(F)cc2)coc2c3c(ccc12)OCCO3	4.45 µM (active)
Cc1ccc(S(=O)(=O)Nc2cc3c4c(c2)CCN4C(=O)CC3)cc1	22.3 µM (active)
CN(C)c1ccc(/C=C2\C=Cc3ccccc32)c(F)c1	1.41 µM (active)
CCOC(=O)c1c(C)[nH]c(C(=O)NNC(=O)c2ccccc2F)c1C	12.5 µM (active)
CN(C)c1cccc(-c2nnc(N3CCC(C(N)=O)CC3)s2)c1	4.99 µM (active)

Reference: PubChem BioAssay AID720565 (National Center for Advancing Translational Sciences (NCATS), 2013)
